Results as given in PubChem BioAssay (NCATS).
Records with an inconclusive call do not appear. The source made the active and inactive calls. Calls come from the whole dose curve; as a rule, active = well fitted inhibition curve with a large enough effect; inconclusive = small, poorly fitted or top-dose-only effect; inactive = flat fitted curve, though single readings scatter.

Columns and labels:
[1] = test system: CRL-7250; assay: Cytotoxic Profiling of Annotated Libraries Using Quantitative High-Throughput Screening (AID 1296008); conditions: Five cell lines viability, CellTiter-Glo ATP luminescence, 48-72 h; max response: stronger effect = lower value; for max response: % is set by controls: 0 for no effect and ±100 for the full control effect
Outline: (§1)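 Cytotoxicity was measured as CellTiter-Glo ATP luminescence, read after 10 min at room temperature. Compound treatment of the cells lasted 48 or 72 hr at 37 degrees Celsius in a qHTS format.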

[2] = test system: HEK293; assay: as above; conditions: Five cell lines viability, CellTiter-Glo ATP luminescence, 48-72 h; max response: stronger effect = lower value
Outline: as §1

[3] = test system: HaCat; assay: as above; conditions: Five cell lines viability, CellTiter-Glo ATP luminescence, 48-72 h; max response: stronger effect = lower value
Outline: as §1

[4] = test system: KB-3-1; assay: as above; conditions: Five cell lines viability, CellTiter-Glo ATP luminescence, 48-72 h; max response: stronger effect = lower value
Outline: as §1

[5] = test system: NIH3T3; assay: as above; conditions: Five cell lines viability, CellTiter-Glo ATP luminescence, 48-72 h; max response: stronger effect = lower value
Outline: as §1

[6] = test system: HACAT; assay: qHTS assay to identify novel small-molecules to repurpose for Merkel cell carcinoma treatment (AID 1296009); conditions: MCC and control cell lines, CellTiter-Glo viability, 72 h; at 44.8 µM (top of the series) unless noted
Outline: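 After compound transfer in DMSO, plates were kept 72 hr at 37 degree celsius. Luminescent ATP signal from CellTiter-Glo served as viability measure, normalized against DMSO and no-cell controls.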

Measured: max response
Note: nearly all actives have a fitted effect of over 60% in size.

OC[C@H]1O[C@@H](OCc2ccccc2)[C@H](O)[C@@H](O)[C@@H]1O
inactive: [1] 0.468% | [2] -5.26% | [3] | [4] 1.59% | [5] | [6]

CCOc1ccc(-c2cc(NC(=O)c3c(F)cccc3F)c(C(=O)O)s2)cc1
inactive: [1] -4.12% | [2] 1.07% | [3] | [4] -17.4% | [5] -24.8% | [6]

CC1(C)CC=C(C#Cc2ccccc2)c2cc(/C=C/c3ccc(C(=O)O)cc3)ccc21
inactive: [1] -4.79% | [2] 1.6% | [3] | [4] 3.78% | [5] -4.98% | [6]

CC1=CC(=O)[C@]2(O[C@@H]3O[C@@H](C)[C@H](O)[C@@H](O)[C@H]3O)C=CO[C@@H](O[C@@H]3O[C@H](CO)[C@@H](O)[C@H](O)[C@H]3O)[C@H]12
inactive: [1] | [2] -3.6% | [3] | [4] | [5] | [6] inactive [at 17.4 µM]

COc1c(C)c(OCC(O)C(C)(C)O)cc2c1CNC2=O (configuration not stated)
inactive: [1] 2.44% | [2] -3.96% | [3] | [4] 5.28% | [5] -1.72% | [6]

CC(=O)N[C@H](Cc1c[nH]c2ccccc12)C(=O)OCc1cc(C(F)(F)F)cc(C(F)(F)F)c1
inactive: [1] -4.46% | [2] -2.25% | [3] | [4] | [5] | [6]

CC(=O)O[C@H]1C[C@@H](O)C(C)(C)C2C[C@@H](OC(C)=O)[C@@]3(C)C4=CCC(C(CO)CC(O)C5OC5(C)C)[C@]4(C)CCC3[C@]21C (some centres not stated)
inactive: [1] | [2] -1% | [3] | [4] | [5] -1.52% | [6] inactive [at 17.4 µM]

C/C=C(\C)C(=O)OC[C@H]1O[C@H](O[C@H]2O[C@H](CO)[C@@H](O)[C@H](O)[C@H]2O[C@@H]2O[C@H](CO)[C@@H](O)[C@H](O)[C@H]2O)[C@H](O[C@@H]2O[C@H](CO)[C@@H](O)[C@H](O)[C@H]2O)[C@@H](O)[C@@H]1O
inactive: [1] 0.965% | [2] -1.76% | [3] | [4] | [5] | [6] inactive [at 17.4 µM]

C=C1CC/C=C(/C(=O)O)CCC2C1CC2(C)C (configuration not stated)
inactive: [1] -2.67% | [2] -4.76% | [3] | [4] 4.31% | [5] | [6]

Nc1ccc(-n2nc(C(F)(F)F)cc2C(F)(F)F)cc1
inactive: [1] 1.57% | [2] -3.16% | [3] | [4] 7.09% | [5] | [6]

O=C(Cc1ccccc1)OC[C@H]1O[C@H](O[C@H]2O[C@H](CO)[C@@H](O)[C@H](O)[C@H]2O)[C@H](O)[C@@H](O)[C@@H]1O
inactive: [1] -5.14% | [2] 4.52% | [3] | [4] 9.38% | [5] 0.692% | [6] inactive [at 17.4 µM]

C[C@@H]1O[C@@H](O[C@H]2[C@H](Oc3cc(O)c(C(=O)CCc4ccc(O)cc4)c(O)c3)O[C@H](CO)[C@@H](O)[C@@H]2O)[C@H](O)[C@H](O)[C@H]1O
inactive: [1] 2.09% | [2] -1.52% | [3] | [4] | [5] | [6]

COc1cc(C(C)=O)ccc1O[C@@H]1O[C@H](CO)[C@@H](O)[C@H](O)[C@H]1O
inactive: [1] -12.2% | [2] -0.593% | [3] | [4] 6.72% | [5] 0.808% | [6]

CC1(C(=O)O)CCCC2(C)C3CC4C5CC3(CCC12)CC45C (configuration not stated)
inactive: [1] -3.47% | [2] 2.22% | [3] | [4] 4.9% | [5] -21.3% | [6]

CC1(C)C2CCC1(C)C(OC(=O)C(O)(CC(=O)O)CC(=O)O)C2 (configuration not stated)
inactive: [1] | [2] -0.502% | [3] | [4] | [5] 3.45% | [6]

COc1cccc(C(=O)NCCNc2nc3cc(C)cc(C)c3cc2C#N)c1
inactive: [1] -1.46% | [2] -19% | [3] | [4] 5.87% | [5] -4.31% | [6]

COC(=O)C1=COC(O[C@@H]2O[C@H](COC(=O)/C=C/c3ccc(O)cc3)[C@@H](O)[C@H](O)[C@H]2O)C2C(CO)=CCC12 (some centres not stated)
inactive: [1] | [2] -1.21% | [3] | [4] | [5] 2.77% | [6] inactive [at 17.4 µM]
